In the library only some 12% were active in any assay of this set; here they are far more common.
SARS PLP yeast: qHTS of Yeast-based Assay for SARS-CoV PLP. S. cerevisiae expressing SARS-CoV PLpro, growth rescue. Potency, µM (highest dose often 32.9 µM), most hits filed as activators. 0.19% of 330,000 active. AID 485353, 2010; calls by dose curve; also: nearly all actives have a fitted effect of over 55% in size
Pf growth 96h: Primary qHTS for delayed death inhibitors of the malarial parasite plastid, 96 hour incubation; P. falciparum luciferase reporter growth, 96 h; 6.9% of 320,000 active; Potency, µM (series often up to 28.7 µM), hits mostly inhibitors
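Infected RBCs, 2% Hct / 0.05% parasitemia final; luciferase-reporter P. falciparum; cpd 96 h, 37 C, 5% CO2; luciferase detection reagent; luminescence.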
Pf growth 48h: Primary qHTS for delayed death inhibitors of the malarial parasite plastid, 48 hour incubation; P. falciparum luciferase growth in erythrocytes, 48 h; Potency, µM (top dose mostly 28.7 µM), hits mostly inhibitors; 5.9% of 310,000 active
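Parasite viability was followed by luminescence of a genomically integrated firefly luciferase. Cultures held 0.1% parasitemia at 2% hematocrit (final), incubated under 5% CO2 at 37 C.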
Sm TGR block: qHTS Assay for the Inhibitors of Schistosoma Mansoni Peroxiredoxins; purified TGR, DTNB reduction, TNB absorbance 405 nm; 3% of 360,000 active; Potency, µM (series often up to 114 µM), usual class: inhibitors; also: nearly all actives have a fitted effect of over 60% in size
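Kinetic colorimetric format: TGR-catalysed, NADPH-driven DTNB reduction monitored via TNB absorbance. Enzyme dispensed at 20 nM; compound exposure 15 min at room temperature before reaction start.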
AmpC inh no detg: qHTS Inhibitors of AmpC Beta-Lactamase (assay without detergent) | AmpC nitrocefin hydrolysis, absorbance 480 nm, 0.0001% Triton | Potency, µM (highest dose often 57.1 µM), hits mostly inhibitors | P00811 | AID 485341, 2010 | 0.52% of 330,000 active; also: nearly all actives have a fitted effect of over 20% in size
Target sequence (P00811 whole entry, looked up): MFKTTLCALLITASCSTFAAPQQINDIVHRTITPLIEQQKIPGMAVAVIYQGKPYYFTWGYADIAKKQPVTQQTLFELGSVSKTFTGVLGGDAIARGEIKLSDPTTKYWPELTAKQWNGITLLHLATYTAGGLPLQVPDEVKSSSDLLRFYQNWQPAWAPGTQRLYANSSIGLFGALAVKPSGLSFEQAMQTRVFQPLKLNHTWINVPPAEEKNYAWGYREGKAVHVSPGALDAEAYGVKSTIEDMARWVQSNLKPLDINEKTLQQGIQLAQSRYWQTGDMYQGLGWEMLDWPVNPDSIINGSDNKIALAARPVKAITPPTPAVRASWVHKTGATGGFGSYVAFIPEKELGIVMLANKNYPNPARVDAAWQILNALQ
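AmpC (5.3 nM in the dispensed reagent) in 20 mM phosphate pH 7.0 with 0.01% (detergent screen) or 0.0001% Triton X-100 was preincubated with compounds for 15 min at room temperature. Nitrocefin was then added from an 800 uM solution, and hydrolysis was followed at 480 nm.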
AmpC inh detg: qHTS Inhibitors of AmpC Beta-Lactamase (assay with detergent) | AmpC hydrolysis of nitrocefin, absorbance 480 nm, 0.01% Triton | Potency, µM (series often up to 114 µM), most hits filed as inhibitors | 0.041% of 370,000 active | AID 485294, 2010; also: nearly all actives have a fitted effect of over 25% in size
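AmpC (5.3 nM in the dispensed reagent) in 20 mM phosphate pH 7.0 with 0.01% (detergent screen) or 0.0001% Triton X-100 was preincubated with compounds for 15 min at room temperature. Nitrocefin was then added from an 800 uM solution, and hydrolysis was followed at 480 nm.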
A number is an active result; 0 = inactive; ? = inconclusive; - = not tested or not shown; [ ] = remark or other dose. Unless noted, calls follow the shape of the dose curve; as a rule, active = well fitted curve in the direction sought with a large enough effect; inconclusive = small, poorly fitted or top-dose-only effect, or another doubt; inactive = no such curve, though single readings can be large; an effect the other way counts as inactive or inconclusive.

SMILES	SARS PLP yeast	Pf growth 96h	Pf growth 48h	Sm TGR block	AmpC inh no detg	AmpC inh detg
COCCCn1c(-c2cccc(Cl)c2)nc2c1c(=O)[nH]c(=O)n2Cc1ccccc1	0	10µM	12µM	0	0	0
COc1cccc(C2(c3cccc(OC)c3)CC2C(=O)Nc2cccc3ccccc23)c1 (centres undefined)	0	5.22µM	9.28µM	0	0	0
CN(Cc1ccccc1)S(=O)(=O)c1ccc(N2CCOCC2)nc1	0	0	0	0	0	0
N/C(=N\OC(=O)N1CCOCC1)c1ccccc1	0	8.3µM	6.6µM	0	0	0
Cc1c(-c2ccccc2)[nH]n2c(=O)c3c(nc12)CCCC3	0	?	?	0	0	?
COCCCNC(=S)N1CCN(c2nc(-c3ccc(F)cc3)cs2)CC1	0	?	?	0	0	0
CCOC(=O)C(NC(=O)NCc1ccc(OC)cc1)(OCC)C(F)(F)F (centres undefined)	0	9.28µM	0	0	0	?
Cc1nc([N+](=O)[O-])cn1CC(O)c1ccccc1 (centres undefined)	0	0	0	0	0	0
CNC(=S)Nc1ccc2nc(C)oc2c1	0	0	0	0	0	0
Cc1cc(NC(=O)c2coc(=O)c(Br)c2)ccc1C(C)C	0	?	?	0	16µM	0
CSCCC(NS(=O)(=O)c1ccc2c(c1)oc(=O)n2C)C(=O)NCCc1ccc(C)cc1 (centres undefined)	-	-	-	0	-	0
CC(C)CC(c1nnnn1CC1CCCO1)N1CCN(c2nc3ccccc3s2)CC1 (centres undefined)	0	0	?	0	0	?
CCOc1ccc(NC(=O)c2ccc(CN3CCc4ccccc4C3)cc2)cc1	-	5.2µM	0	0	0	?
Cc1ccc(NC(=O)CSc2nc(=O)n(CCN3CCOCC3)c3c2CCCC3)cc1	0	?	0	0	0	0
Cc1ccc(S(=O)(=O)N2[C@@H](c3ccccc3)C(C(=O)O)=CC[C@H]2c2ccc(Cl)c(Cl)c2)cc1	0	0	?	0	0	0
Cc1cccc(Oc2cc(NC(=O)Cn3cnc([N+](=O)[O-])n3)cc([N+](=O)[O-])c2)c1	0	0	?	0	0	0
CN(C)c1ccc(/C=C(\C#N)c2nc(-c3ccc(Cl)c(Cl)c3)cs2)cc1	-	-	-	0	-	0
NCCc1nnc(SCC(=O)c2ccc(Cl)cc2)o1	0	0	0	0	0	0
COc1ccc(NC(=O)CC2(CC(=O)N3CCOCC3)CCCC2)cc1Cl	0	?	?	0	0	0
O=C(CN1CCN(S(=O)(=O)N2CCCCC2)CC1)Nc1cc(Cl)ccc1Cl	0	0	0	0	0	?
CC1CC(C)(C)NCc2ccccc21 (centres undefined)	0	9.28µM	0	0	0	0
CCOc1ccc(C(=O)NCC(=O)NCCCSc2ccccc2)cc1OCC	0	14.7µM	0	0	0	0
COc1cc(C)nc(NCc2ccccc2)n1	0	?	0	0	0	0
COc1ccccc1CN1CCc2c([nH]c3ccccc23)C1	0	0	?	0	0	0
CC(=Nc1ccccc1)C1=C(O)CC(C)(C)CC1=O	0	?	0	0	0	0
SMILES	SARS PLP yeast	Pf growth 96h	Pf growth 48h	Sm TGR block	AmpC inh no detg	AmpC inh detg
CCCn1c(=O)c2c(C(=O)OCC)cc(-c3ccco3)nc2n(CCC)c1=O	0	1.47µM	-	0	0	0
COCCNC(=O)c1cc2c(=O)n3cccc(C)c3nc2n(Cc2ccncc2)c1=N	0	?	?	0	0	?
COc1ccc(C(=O)N(Cc2cc(OC)c(OC)c(OC)c2)C2CCS(=O)(=O)C2)cc1Cl (centres undefined)	-	-	-	0	-	0
FC(F)(F)C(F)(F)C(F)(F)C(F)(F)C(F)(F)C(F)(F)F	-	0	0	-	-	-
O=C1CCN(CCc2ccccc2)CCN1[C@H](CSc1ccc(Br)cc1)Cc1ccccc1	0	8.3µM	13µM	0	0	0
O=C(NC(=O)c1csnn1)Nc1ccccc1Cl	0	0	0	0	0	0
Cc1ccc(CN2CCC(Oc3cccc(C(=O)NCc4cccnc4)c3)CC2)o1	0	0	?	32µM	0	0
O=C(Nc1ccc(Cl)cc1)c1ccc(CN2CCc3ccccc3C2)cc1	0	?	0	0	0	0
CC(Sc1nc2ccccc2c(=O)n1C)C(=O)Nc1ccc2c(c1)OCCO2 (centres undefined)	0	0.17µM	0.15µM	0	0	?
Cc1ccc2cc(C#N)c(N3CCCC3)nc2c1C	0	0	0	20µM	0	?
COc1ccccc1NC(=O)c1nc(S(=O)(=O)Cc2ccccc2)ncc1Cl	0	0	0	10µM	0	0
CCCc1cc(=O)oc2c3c(c4c(c12)OC(C)(C)C=C4)OC(C)C(C)C3O (centres undefined)	0	10µM	?	0	0	?
CCN1C(=O)CC(C(=O)OC)=C1C	0	0	0	0	0	0
CCCC(C(=O)NC1CCCC1)N(C(=O)Cn1nnc(-c2ccc(C)o2)n1)c1ccccc1OC (centres undefined)	0	-	10µM	0	0	0
CCOc1ccc(/C(C)=N\NC(=O)Cc2ccccc2)cc1	0	?	0	0	0	0
CC(=O)NC1CC2CCCC(C1)N2S(=O)(=O)c1cccc(F)c1 (centres undefined)	0	8.3µM	-	0[11.4 µM]	0	0
CCN1CCN(CCC(=O)Nc2ccccc2)CC1	0	13µM	0	0	0	0
COC(=O)/C(=C/c1ccco1)NC(=O)c1ccco1	0	0	0	40µM	0	0
CCOc1ccc(N2CC(NC(=O)c3cccc4ccccc34)CC2=O)cc1 (centres undefined)	0	0	0	0	31.6µM	?
CC(C)CCNC(=O)CN1C(=O)CCn2nc(-c3cn(C)c4ccccc34)cc21	-	-	-	0	-	0
CC(OC(=O)C(C)Oc1ccccc1)C(=O)Nc1ccc(S(=O)(=O)N2CCCCC2)cc1 (centres undefined)	0	?	0	0	0	0
Oc1cc2c(cc1C(c1ccc(Br)cc1)N1CCCC1)OCO2 (centres undefined)	0	0	0	0.708µM	0	0
CCc1nn(CC(=O)N2CCN(c3cccc(C)c3C)CC2)c(=O)c2cc3sccc3n12	-	-	-	0	-	0
Brc1cccc(-c2n[nH]c(-c3ccccc3)n2)c1	0	-	0	0	8.9µM	0
CCc1ccc(NC(=O)CSCc2ccc(C(=O)O)cc2)cc1	0	0	0	0	0	0
C/C(=N\NC(=O)C1CC1)c1ccc(Cl)c(Cl)c1	0	4.15µM	-	0	0	0
O=C(NCc1ccc(Cl)cc1)C1CCN(S(=O)(=O)c2ccc(N3CCCC3=O)cc2)CC1	?	13.1µM	0	0	0	0

Assay outcomes as filed in PubChem.
